# Experimental data: PubChem BioAssay (Tox21)
# Values joined by “and” are separate entries in the source; they are usually repeats but may differ in a detail not shown here. Equal entries are not always repeated. Results filed as inconclusive are left out. Where a call stands in place of a potency, no number is given. Some compounds were tested as several samples or in several runs, with calls that do not always agree. Active and inactive are the calls of the source. Unless noted, calls come from the whole dose curve; as a rule, active = well fitted curve in the direction sought with a large enough effect in the repeat runs; inconclusive = weak or mixed curves; inactive = no such curve, though single readings can be large; an effect the other way counts as inactive or inconclusive.
# Key:
# [1] = qHTS assay to identify small molecule antagonists of the glucocorticoid receptor (GR) signaling pathway - cell viability counter screen (AID 720693); note: nearly all actives have a fitted effect of over 55% in size
# [2] = qHTS assay for identifying genotoxic compounds that show differential cytotoxicity against isogenic chicken DT40 cell lines with known DNA damage response pathways - wild type cell line (AID 743012); note: nearly all actives have a fitted effect of over 60% in size; note: potency is the fitted concentration of half-maximal effect
# Summary of the method: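 First, wild type DT40 cells were plated at 300 per well and equilibrated about 0.5 h at 37 C/5% CO2. Next, compounds in DMSO were added and exposure lasted 40 h. Finally, CellTiter-Glo was added for 30 min at room temperature and luminescence recorded.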
# [3] = qHTS assay for identifying genotoxic compounds that show differential cytotoxicity against isogenic chicken DT40 cell lines with known DNA damage response pathways - Rad54/Ku70 mutant cell line (AID 743015); note: nearly all actives have a fitted effect of over 60% in size; note: potency is the fitted concentration of half-maximal effect
# [4] = qHTS assay to identify small molecule antagonists of the androgen receptor (AR) signaling pathway - cell viability counter screen (AID 743033; note: nearly all actives have a fitted effect of over 45% in size)
# [5] = qHTS assay to identify small molecule antagonists of the androgen receptor (AR) signaling pathway using the MDA cell line - cell viability counter screen (AID 743041; note: nearly all actives have a fitted effect of over 45% in size)
# Summary of the method: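 R1881-driven MDA-kb2 AR-luc cells, 3,000/well, were dosed with library compounds for 16 h; cell health came from CellTiter-Fluor fluorescence in the reporter wells.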
# [6] = qHTS assay to identify small molecule antagonists of the thyroid receptor (TR) signaling pathway - cell viability counter screen (AID 743064); note: nearly all actives have a fitted effect of over 50% in size
# Summary of the method: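 GH3.TRE-Luc rat pituitary cells dosed after 4 hr plating, co-stimulated with T3 at 1 nM final, incubated 23.5 h at 37 C. Viability measured in the same wells by CellTiter-Fluor fluorescence after 30 min further at 37 C.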
# [7] = molecular target: Androgen receptor (Homo sapiens) (UniProt P10275); assay: qHTS assay to identify small molecule antagonists of the androgen receptor (AR) signaling pathway (AID 743035; active = well fitted inhibition curve with a large enough effect in the signal ratio in the repeat runs, not every such curve was filed as active; the % refers to the signal ratio)
# Sequence of Androgen receptor (Homo sapiens) (P10275 whole entry, looked up): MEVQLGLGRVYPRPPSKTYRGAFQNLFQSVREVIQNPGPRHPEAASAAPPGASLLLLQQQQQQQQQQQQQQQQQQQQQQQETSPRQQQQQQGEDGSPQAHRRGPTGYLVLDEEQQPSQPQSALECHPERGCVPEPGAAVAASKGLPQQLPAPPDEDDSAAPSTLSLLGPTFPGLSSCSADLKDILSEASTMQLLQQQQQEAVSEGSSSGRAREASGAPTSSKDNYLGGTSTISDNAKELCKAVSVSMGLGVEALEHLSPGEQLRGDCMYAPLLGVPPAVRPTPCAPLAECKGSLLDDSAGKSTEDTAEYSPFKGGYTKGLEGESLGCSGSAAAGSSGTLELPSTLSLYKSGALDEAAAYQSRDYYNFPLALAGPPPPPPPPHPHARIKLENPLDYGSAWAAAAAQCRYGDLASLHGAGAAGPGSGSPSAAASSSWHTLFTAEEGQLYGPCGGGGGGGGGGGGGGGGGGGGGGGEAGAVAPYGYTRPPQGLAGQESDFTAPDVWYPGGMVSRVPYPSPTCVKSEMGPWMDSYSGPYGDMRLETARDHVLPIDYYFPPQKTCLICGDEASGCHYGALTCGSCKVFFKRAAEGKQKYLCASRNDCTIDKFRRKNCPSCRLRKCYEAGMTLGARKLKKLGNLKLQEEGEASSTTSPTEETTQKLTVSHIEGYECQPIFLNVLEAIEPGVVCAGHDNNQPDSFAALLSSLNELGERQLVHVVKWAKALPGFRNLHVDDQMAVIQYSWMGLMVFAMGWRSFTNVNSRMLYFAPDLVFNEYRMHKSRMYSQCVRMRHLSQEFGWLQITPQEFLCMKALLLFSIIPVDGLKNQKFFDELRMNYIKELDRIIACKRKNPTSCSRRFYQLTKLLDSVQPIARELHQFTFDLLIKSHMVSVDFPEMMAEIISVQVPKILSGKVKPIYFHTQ
# Summary of the method: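 Beta-lactamase FRET read (2 h RT incubation with LiveBLAzer B/G) following 16 h of compound plus R1881 treatment of AR-UAS-bla HEK293 cells, which had been pre-incubated 4 h at 37C.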
# [8] = molecular target: Androgen receptor (Homo sapiens) (UniProt P10275); assay: qHTS assay to identify small molecule agonists of the androgen receptor (AR) signaling pathway using the MDA cell line (AID 743040; note: nearly all actives have a fitted effect of over 20% in size)
# Summary of the method: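 After a 5 h incubation at 37C and 0% CO2, MDA-kb2 reporter cells were dosed with compounds in DMSO and kept 16 h under the same conditions. Luciferase activity was then read as luminescence with ONE-Glo.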
# [9] = molecular target: Androgen receptor (Homo sapiens) (UniProt P10275); assay: qHTS assay to identify small molecule antagonists of the androgen receptor (AR) signaling pathway using the MDA cell line (AID 743042; note: nearly all actives have a fitted effect of over 55% in size)
# Summary of the method: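 Antagonist mode: compounds plus R1881 agonist added to MDA-kb2 AR-luc cells, incubated 16 h at 37C. Luciferase reporter luminescence quantified, with multiplexed CellTiter-Fluor readout for cell viability.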
# [10] = qHTS assay for identifying genotoxic compounds that show differential cytotoxicity against isogenic chicken DT40 cell lines with known DNA damage response pathways - Rev3 mutant cell line (AID 743014); note: nearly all actives have a fitted effect of over 55% in size
Compound,outcome [1],Potency [2],Potency [3],outcome [4],Potency [5],Potency [6],outcome [7],Potency [8],outcome [9],Potency [10]
CCNC(=S)NCC,inactive,inactive,inactive,inactive,inactive,inactive,,,,
CC(C)CC(=O)CC(C)CC(C)C (centres undefined),inactive,inactive,inactive,inactive,inactive,inactive,inactive,inactive,inactive,
CNC(=O)Oc1ccc2c(c1)[C@]1(C)CCN(C)[C@@H]1N2C,inactive,inactive,inactive,inactive,inactive,inactive,,,,
OC1C(O)C(O)C(O)C(O)C1O (centres undefined),inactive,inactive,inactive,inactive,inactive,,,,,
COCCOC(=O)c1ccccc1C(=O)OCCOC,inactive,inactive,inactive,inactive,inactive,inactive,,,,
CC(=O)Oc1ccc(C)cc1,inactive,,inactive,inactive,inactive,inactive,inactive,inactive,inactive,inactive
Nc1ccc(Cl)c(N)c1,inactive,inactive,,inactive,inactive,inactive,,,,inactive
CSc1ccc(Cl)cc1,inactive,inactive,inactive,inactive,inactive,inactive,inactive,inactive,inactive,
CNC(=S)N(C)C,inactive,inactive,inactive,inactive,inactive,inactive,,,,
CCCCCCCO,inactive,inactive,inactive,inactive,inactive,inactive,,,,inactive
COc1ccc(C)cc1N,inactive,,inactive,inactive,inactive,,inactive,inactive,inactive,inactive
CC(=O)OCc1ccccc1,inactive,,inactive,inactive,inactive,,inactive,inactive,inactive,inactive
N#Cc1ccccc1,inactive,inactive,inactive,inactive,inactive,inactive,,,,
CCCCCCC=O,inactive,inactive and 48.6 µM (active),inactive and 43.3 µM (active),inactive,inactive,inactive,,,,
C=CCc1ccc(OC)c(OC)c1,inactive,inactive,inactive,inactive,inactive,,,,,
COC(=O)c1cccnc1,inactive,,inactive,inactive,inactive,inactive,inactive,inactive,inactive,inactive
CN1C(=O)CC[C@H]1c1cccnc1,inactive,inactive,inactive,inactive,inactive,inactive,,,,
C=CC(=O)OCCC(=O)O,inactive,inactive,inactive,inactive,inactive,,,,,
O=C1CCCC1,inactive,inactive,inactive,inactive,inactive,inactive,,,,
CC(C)CCCCCCCOC(=O)CCCCC(=O)OCCCCCCCC(C)C,inactive,inactive,inactive,inactive,inactive,inactive,,,,
OCc1ccccc1,inactive,,inactive,inactive,inactive,inactive,inactive,inactive,inactive,inactive
N[C@H](Cc1c[nH]c2ccccc12)C(=O)O,inactive,inactive,inactive,inactive,inactive,inactive,,,,inactive
CCOCC(=O)O,inactive,,inactive,inactive,inactive,inactive,,,,inactive
CC(C)(Oc1ccc(CCNC(=O)c2ccc(Cl)cc2)cc1)C(=O)O,inactive,,inactive,inactive,inactive,inactive,,,,
Clc1ccccn1,inactive,,inactive,inactive,inactive,inactive,,,,inactive
CCCCCCCCCCCCCCCCO,inactive,,inactive,inactive,inactive,,,,,
O=C1c2ccccc2CCc2ccccc21,inactive,,,inactive,inactive,,,,,
